In PubChem BioAssay AID1259415 (National Center for Advancing Translational Sciences (NCATS), 2018):
Values joined by “and” are separate entries in the source; they are usually repeats but may differ in a detail not shown here. Equal values may be shown once. Out of some 410,000 compounds screened, about 18,000 (4.4%) were called active. Another 7% or so got no clear call; they are omitted. Cut-off read from the data, not from the text of the source: active = activity change below about -60%; inconclusive = no clear call, values can overlap the other calls; inactive = above about -39%. For the sample, actives were picked, then their nearest neighbours and some compounds at random. A structure can be active in one record and inactive in another.
% is set by controls: 0 for no effect and ±100 for the full control effect.

Assay: qHTS Assay for inhibitors of the human cytomegalovirus (HCMV)
Details: HFF cells, HCMV-luciferase reporter, 72 h; at 57.5 µM; stronger effect = lower value
Summary of the method: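 After 16 h attachment at 37C, HFF cells received test compound and HCMV-luciferase (1 PFU/cell); reporter luminescence read 72 h later, data normalized against buffer-only and known inhibitor Salinomycin.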
With `CCC(C)(C)n1nnnc1C(c1cccs1)N1CCN(c2nc3ccccc3s2)CC1` (centres undefined) the activity change, negative = inhibition was -76.3% (active). With `CN(Cc1ccccc1)S(=O)(=O)c1ccc(F)c(C(=O)Nc2cccc(Cl)c2Cl)c1` the activity change, negative = inhibition was 6.47% (inactive). In the case of `CC(Oc1ccc(Br)cc1)C(=O)NC1CCCCCC1` (centres undefined), the activity change, negative = inhibition is reported as 25.7% (inactive). With `C=CCOC(=O)C1=C[C@@H](c2ccccc2)C[C@@H](OCc2ccc(CO)cc2)O1` the activity change, negative = inhibition was -2.26% (inactive). With `CCOC(=O)c1c(N)n(-c2cccc(C)c2C)c2nc3ccccc3nc12` the activity change, negative = inhibition was 3.84% (inactive). With `Cn1c(=O)n(C)c2cc(S(=O)(=O)Nc3ccc(F)cc3)ccc21` the activity change, negative = inhibition was 41.5% (inactive). With `CCCn1c2ccccc2c2cnn(CC(=O)NCCCN3CCCCC3CC)c(=O)c21` (centres undefined) the activity change, negative = inhibition was 5.34% (inactive) and -76.4% (active). In the case of `CSc1nsc(NC(=O)Nc2ccccc2)n1`, the activity change, negative = inhibition is reported as -76.6% (active). For `O=C(Nc1cc2c3c(c1)C1CCCC1CN3CC1CCCC21)c1ccc([N+](=O)[O-])cc1` (centres undefined), the activity change, negative = inhibition was -31.6% (inactive). With `O=C(NCc1ccco1)O[C@H]1CC[C@@]23CCCN2C(=O)CCC[C@H]3[C@H]1Cc1ccccc1` the activity change, negative = inhibition was 13.9% (inactive). For `O=C(NCCCN1CCN(c2ccc(F)cc2)CC1)Nc1ccc([N+](=O)[O-])cc1`, the activity change, negative = inhibition was -37.5% (inactive). For `Cn1c(=O)c2c(SCC(=O)NCC3CCCO3)nc(-c3ccccc3F)nc2n(C)c1=O` (centres undefined), the activity change, negative = inhibition was -4.16% (inactive). With `COc1ccccc1N1CCN(S(=O)(=O)CCNC(=O)COc2ccc(F)cc2)CC1` the activity change, negative = inhibition was 65.8% (inactive). In the case of `O=C1c2cccc3cccc(c23)N1CN1CCN(c2ccccn2)CC1`, the activity change, negative = inhibition is reported as 16% (inactive). For `Cc1ccc(Cc2cnc(NC(=O)/C(C#N)=C/c3ccc(-c4cccc([N+](=O)[O-])c4)o3)s2)cc1`, the activity change, negative = inhibition was -61.6% (active). For `O=C(Nc1ccccc1Cl)/C(Cl)=C(\Cl)S(=O)c1ccccc1` (centres undefined), the activity change, negative = inhibition was -100% (active). For `CCOc1cccc(/C=N/NC(=S)NCCN2CCOCC2)c1O`, the activity change, negative = inhibition was -99.8% (active). With `CCN1CCc2nc3sc(C(=O)Nc4ccccc4OC(F)(F)F)c(N)c3cc2C1` the activity change, negative = inhibition was -25.3% (inactive). With `COc1ccc(Cn2c(C(=O)O)c(CNCCc3cccs3)c3ccc(OC)cc32)cc1` the activity change, negative = inhibition was -4.9% (inactive). For `Cc1ccc(N(CC(=O)NCc2ccc(Cl)cc2)S(=O)(=O)N(C)C)cc1`, the activity change, negative = inhibition was -16.9% (inactive). In the case of `Fc1ccc(Nc2nnns2)cc1`, the activity change, negative = inhibition is reported as 21.3% (inactive). For `COc1ccc(NC(=O)c2ccc3nc(C(C)C)oc3c2)cc1OC`, the activity change, negative = inhibition was 6.52% (inactive). For `Cc1[nH]c2ccc(S(N)(=O)=O)cc2c1C`, the activity change, negative = inhibition was 28% (inactive). For `COc1ccc2c(CC(=O)N3CCc4cc(OC)c(OC)cc4C3)coc2c1`, the activity change, negative = inhibition was -13.1% (inactive). With `COc1ccccc1N(C)S(=O)(=O)c1ccc(Cl)c(C(=O)Nc2ccncc2)c1` the activity change, negative = inhibition was -67.6% (active). In the case of `C#CCOc1ccccc1/C=C1/C(=O)ON=C1C`, the activity change, negative = inhibition is reported as 52.7% (inactive). In the case of `CCc1ccc(NC(=O)CSc2nc3c([nH]c4ccccc43)c(=O)n2-c2cccc(OC)c2)cc1`, the activity change, negative = inhibition is reported as 20.7% (inactive). In the case of `COc1ccc(-c2[nH]c3c(c2-c2c(-n4cccc4)n(C)c(=O)n(C)c2=O)c(=O)n(C)c(=O)n3C)cc1`, the activity change, negative = inhibition is reported as 12.5% (inactive). With `COc1ccc(CNC(=O)CNC(=O)c2sc3ccccc3c2Cl)cc1OC` the activity change, negative = inhibition was -67.8% (active). For `O=C(Nc1ccc(F)cc1)Nc1nnc([C@H]2C[C@H](O)[C@@H](CO)O2)s1`, the activity change, negative = inhibition was 30.2% (inactive). For `CCOC(=O)C1CCCN(C(=O)c2ccc(N(C)C)cc2)CC1` (centres undefined), the activity change, negative = inhibition was 14.9% (inactive). In the case of `O=C1/C(=C/c2cccs2)CCC1C1CCCC1` (centres undefined), the activity change, negative = inhibition is reported as -34.7% (inactive). In the case of `CSc1ncnc2c1ncn2CCCNCc1ccco1`, the activity change, negative = inhibition is reported as 11.8% (inactive). For `Cn1c(=O)c2c(nc(NCc3ccccc3)n2CC(N)=O)n(C)c1=O`, the activity change, negative = inhibition was -13.4% (inactive). In the case of `O=C(COc1cccnc1[N+](=O)[O-])Nc1ccc(Cl)cc1F`, the activity change, negative = inhibition is reported as 9.57% (inactive). For `CCC(C)N(C(=O)COC(=O)C1C(C(=O)OC)=C(C)NC(C)=C1C(=O)OC)C1CCS(=O)(=O)C1` (centres undefined), the activity change, negative = inhibition was -15.8% (inactive). For `COc1ccc(N2CCN(C3=NS(=O)(=O)C(c4cccc(Br)c4)=C3C)CC2)cc1`, the activity change, negative = inhibition was -29.4% (inactive). With `O=C1C=C(c2cccc(Cl)c2O)C[C@@H](c2ccc(F)cc2)C1` the activity change, negative = inhibition was 15.9% (inactive). For `O=C(c1ccc2c(c1)N(Cc1ccccc1)C(=O)c1ccccc1S2(=O)=O)N1CCCC1`, the activity change, negative = inhibition was -21.3% (inactive). For `COc1ccc(CNC(=O)CSCc2nc(-c3ccccc3F)oc2C)cc1`, the activity change, negative = inhibition was -16% (inactive). With `CCS(=O)(=O)N1CCC(n2c(C)nc3cccnc32)CC1` the activity change, negative = inhibition was -0.684% (inactive). With `Oc1cccc(/C=N/Nc2ccc(Cl)nn2)c1O` the activity change, negative = inhibition was -95.1% (active). For `COc1cc(NS(=O)(=O)c2ccc3ccccc3c2)c2ncccc2c1`, the activity change, negative = inhibition was -79.8% (active). With `CC(=O)Nc1ccc(NC(=O)C(C)OC(=O)c2ccccc2C(=O)c2ccc(Cl)c([N+](=O)[O-])c2)cc1` (centres undefined) the activity change, negative = inhibition was -83.7% (active). With `COc1cc([C@H](Cc2ccccc2)NC(C)=O)oc(=O)c1` the activity change, negative = inhibition was -10.1% (inactive). With `O=C(NCC(c1cccs1)N1CCOCC1)c1cc(Cl)ccc1[N+](=O)[O-]` (centres undefined) the activity change, negative = inhibition was -16.2% (inactive). With `CCOc1ccc(S(=O)(=O)Nc2ccc3oc4c(c3c2)CC(C)CC4)cc1` (centres undefined) the activity change, negative = inhibition was 33.8% (inactive). With `CCN1CCN(c2cc3nc(C)n(Cc4ccccc4)c(=O)c3cc2NC(=O)c2ccccc2F)CC1` the activity change, negative = inhibition was -85.2% (active). For `O=C(CN1CCN(c2ccc(Cl)cc2)CC1)c1ccccc1`, the activity change, negative = inhibition was -68.8% (active). For `CC1CCCN(c2cc3c(cc2F)c(=O)c(S(=O)(=O)c2cccc(Cl)c2)cn3Cc2ccccc2)C1` (centres undefined), the activity change, negative = inhibition was -26.5% (inactive). With `COc1ccccc1CN1CCCC(N2CCN(c3ccc(F)cc3)CC2)C1` (centres undefined) the activity change, negative = inhibition was -1.19% (inactive). For `COc1cccc(CNc2nc(C(F)(F)F)nc3ccccc23)c1`, the activity change, negative = inhibition was -73.3% (active). With `CCc1ccc(NC(=O)c2cc(S(=O)(=O)NC3CCCCCC3)ccc2F)cc1` the activity change, negative = inhibition was -39.6% (inactive). With `COc1ccc2c3c([nH]c2c1)[C@@H](CO)N(C(=O)C1CC1)CC31CCN(Cc2nccs2)CC1` the activity change, negative = inhibition was -2.14% (inactive). With `CC(/C=C/c1ccco1)=N/NC(=O)C1COc2ccccc2O1` (centres undefined) the activity change, negative = inhibition was 27.4% (inactive). For `O=C1NC(Cc2ccccc2)c2nc3ccc(Br)cc3c(=O)n2-c2cc3ccccc3cc21` (centres undefined), the activity change, negative = inhibition was 17% (inactive). For `COc1cc(NC(=O)CCn2nc(C)cc2C)cc(OC)c1OC`, the activity change, negative = inhibition was 9.6% (inactive). With `O=C(NCC(c1ccc(Cl)cc1)N1CCOCC1)c1ccccc1F` (centres undefined) the activity change, negative = inhibition was 1.34% (inactive). For `Cc1ccc(N2CCN(c3ccc([N+](=O)[O-])cn3)CC2)c(C)c1`, the activity change, negative = inhibition was -6% (inactive). In the case of `Cc1ccc(N2CC(NC(=O)Cc3cccs3)CC2=O)cc1` (centres undefined), the activity change, negative = inhibition is reported as 76% (inactive). In the case of `Cc1ccc(C(CC(=O)O)Nc2nc(N3CCCCC3)nc(N3CCCCC3)n2)cc1` (centres undefined), the activity change, negative = inhibition is reported as -10.1% (inactive). With `CCOc1ccc(CNC(=O)c2cc(=O)[nH]c3ccc(S(=O)(=O)N4CCCCC4)cc23)cc1` the activity change, negative = inhibition was 66.7% (inactive). In the case of `Cc1ccsc1C(=O)NNC(=O)COc1ccc(Br)cc1`, the activity change, negative = inhibition is reported as -16.1% (inactive). With `CCNC(=O)COC(=O)CCNC(=O)c1cccc(C)c1` the activity change, negative = inhibition was -28.9% (inactive).
